The source of these data is PubChem BioAssay AID687030 (Broad Institute, 2013).

Screen size: about 1,400 compounds; about 10 (0.7%) were called active. How the calls were made is not given here. A selection follows. Results with a measured potency or affinity are listed apart.

The experiment in a line: BHK-21 cell toxicity, dose response, cytotoxicity control, plate reader, cherry-pick samples (AID 687030).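 Further: cells were exposed to compound for three days before reading.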 As to conditions: BHK-21 cells; series mostly up to 19.5 µM.
For the compound `CCC(=O)Nc1ccc(NC(=O)c2oc3ccccc3c2C)cc1`, the call was inactive.

On to `CC1(C)CC(NC(=O)COc2ccccc2Cl)CC(C)(C)N1`, for which the compound was called inactive.

For `O=C(NC1CCCC1)C(C1CC1)n1c(C2CCCC2)nc2ccccc21` (configuration not stated), the result was inactive.

In the case of `CCOC(=O)c1ccc(S(=O)(=O)N2CCC(N3CCCCC3)CC2)cc1`, the compound was called inactive.

Regarding `CCc1ccc(NC(=O)N(CCCN2CCOCC2)Cc2cccs2)cc1`, the result was inactive.

`COc1ccc(N(C(=O)c2cccnc2)S(=O)(=O)c2ccc(OC)c(OC)c2)cc1`: the result was inactive.

As for `CO[C@@H]1CN(C)C(=O)c2ccc(NC(C)=O)cc2OC[C@@H](C)N(S(C)(=O)=O)C[C@H]1C`, the result was inactive.

For the compound `CCc1ccc2cc(C)cc(C)c2n1`, the compound was classed as inactive.

As for `COc1ccc(S(=O)(=O)Nc2ccc3c(c2)C(=O)N([C@@H](C)CO)C[C@@H](C)[C@H](CN(C)S(=O)(=O)c2ccc(Cl)cc2)O3)cc1`, the compound was called inactive.

For the compound `CCCn1c(-c2ccc[nH]c2=O)nc2cc(C)c(C)cc21`, the outcome was inactive.

Turning to `C[C@H]1CCCCO[C@@H](CN(C)C(=O)Nc2cccc3ccccc23)[C@@H](C)CN([C@@H](C)CO)C(=O)c2cc(NC(=O)Cc3ccccc3)ccc2O1`, the call was inactive.

On to `Cc1cccc(C(=O)N2CCC(=O)N([C@H](COCc3ccc(Cl)cc3)Cc3ccccc3)CC2)c1`, for which the compound was called inactive.

For the compound `Cc1c(C(=O)Nc2ccccc2F)sc2ncn(CC(=O)N3CCOCC3)c(=O)c12`, the call was inactive.

Turning to `Cc1nc2ccc(C(=O)NC(C)(C)C)cn2c1N(C)C(=O)CCc1ccccc1`, the result was inactive.

In the case of `O=C(Nc1ccc2ccccc2c1)C(C1CC1)n1c(=O)c(-c2cc3ccccc3[nH]2)nc2ccccc21` (configuration not stated), the compound was called inactive.

For the compound `COc1ccc(CCC(C)NCc2ccc(F)cc2)cc1` (configuration not stated), the call was inactive.

For `CCCn1c(=N)n(CC(O)COc2ccc(C)cc2)c2ccccc21` (configuration not stated), the call was inactive.

For the compound `CCN(C(=O)COC(=O)c1cc2c(s1)CCCCC2)C1CCS(=O)(=O)C1` (configuration not stated), the compound was called inactive.

On to `Cc1cc(C)n2c(NC3CCCC3)c(-c3cccnc3)nc2n1`, for which the compound was classed as inactive.

Take `CCOC(=O)C1CCN(Cc2c(C(=O)N3CCOCC3)nc3c(C)cccn23)CC1`: the result was inactive.

Turning to `CCCCC[C@H]1CN(CCc2ccccc2)C(=O)[C@@H]1CC(=O)NCc1ccc(OC)cc1`, the compound was classed as inactive.

Regarding `CO[C@H]1CN(C)C(=O)c2cc(NC(=O)c3ccccc3F)ccc2OC[C@H](C)N(CC2CCOCC2)C[C@H]1C`, the result was inactive.

On to `CC(=O)N[C@@H]1CC[C@H](CCNC(=O)C2CCCC2)O[C@H]1CO`, for which the compound was classed as inactive.

Regarding `CC(C)NC(=O)Nc1ccc2c(c1)C(=O)N([C@@H](C)CO)C[C@H](C)[C@H](CN(C)C(=O)Nc1ccc3c(c1)OCO3)O2`, the result was inactive.

With `COc1ccc(NC(=O)Nc2cccc3c2O[C@H](CN(C)S(=O)(=O)c2ccccc2)[C@H](C)CN([C@@H](C)CO)C3=O)cc1`, the call was inactive.

On to `COc1ccc(S(=O)(=O)N2CCCC2C(=O)NCC(=O)Nc2cccc(Cl)c2C)cc1` (configuration not stated), for which the compound was called inactive.

As to `O=C(NCc1ccncc1)c1cccc(NS(=O)(=O)c2ccc(F)c(F)c2)c1`, the result was inactive.
